MBD2 inh: blocks human MBD2 binding to methylated DNA | Q9UBB5 | TR-FRET, MBD2 binding to methylated oligonucleotide | inhibition, % at 4.4 µM | 370,000 compounds, 0.31% hits | AID 686964; in the data active = inhibition above about 13%
UHRF1 MBD2 ctr: blocks human UHRF1 binding to methylated DNA. UHRF1 binding to methylated oligo, TR-FRET. inhibition, % at 4.4 µM. 370,000 compounds, 0.75% hits; in the data active = inhibition above about 21%;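 note: UHRF1 SRA domain binding a hemimethylated CpG hairpin DNA probe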
Target sequence (Q96T88 whole entry, looked up, the tested form may be a part): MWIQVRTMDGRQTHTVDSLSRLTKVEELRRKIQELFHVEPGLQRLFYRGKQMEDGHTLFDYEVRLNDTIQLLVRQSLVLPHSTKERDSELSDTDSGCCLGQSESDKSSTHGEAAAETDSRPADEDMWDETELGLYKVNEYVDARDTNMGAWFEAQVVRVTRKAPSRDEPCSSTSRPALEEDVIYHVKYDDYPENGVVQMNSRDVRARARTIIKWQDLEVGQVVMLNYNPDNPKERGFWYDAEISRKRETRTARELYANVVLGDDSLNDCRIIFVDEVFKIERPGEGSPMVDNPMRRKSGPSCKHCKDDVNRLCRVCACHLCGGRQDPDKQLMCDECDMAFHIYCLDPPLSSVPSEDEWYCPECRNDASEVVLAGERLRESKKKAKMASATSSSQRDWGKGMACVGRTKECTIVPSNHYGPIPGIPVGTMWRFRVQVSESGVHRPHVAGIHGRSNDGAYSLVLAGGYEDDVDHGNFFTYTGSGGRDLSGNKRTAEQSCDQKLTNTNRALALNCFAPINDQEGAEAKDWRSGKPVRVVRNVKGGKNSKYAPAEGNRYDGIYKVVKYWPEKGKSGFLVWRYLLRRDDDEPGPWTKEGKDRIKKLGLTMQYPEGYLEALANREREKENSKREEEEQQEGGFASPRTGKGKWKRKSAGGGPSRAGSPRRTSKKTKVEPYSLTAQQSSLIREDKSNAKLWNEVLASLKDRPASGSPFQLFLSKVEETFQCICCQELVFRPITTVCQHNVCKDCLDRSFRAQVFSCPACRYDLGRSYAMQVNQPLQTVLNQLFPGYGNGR
DNMT1 inh: blocks human DNA methyltransferase DNMT1. P26358. DNMT1 molecular beacon, Hinp1I cleavage, fluorescence. inhibition (reported as % activation of signal), % at 10 µM. 360,000 compounds, 0.83% hits; in the data active = inhibition above about 50%
PG9 binder: binds the HIV-1 gp120 antibody PG9; AID 624416; TR-FRET gp120-PG9 antibody binding; 360,000 compounds, 0.43% hits; inhibition, % at 6.7 µM; in the data active = inhibition above about 8.5%
LEDGF integ inh: blocks HIV-1 LEDGF/p75-dependent DNA integration; 370,000 compounds, 0.64% hits; inhibition, % at 3.7 µM; TR-FRET IN-LEDGF/p75 DNA integration, Eu/Cy5;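 active = inhibition above the screen-wide mean plus 3 SD, cut at about 13% in these data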;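 note: signal is the Cy5 over europium emission ratio at 671 and 618 nm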
rCAG binder: binds r(CAG) RNA repeats; r(CAG) RNA repeat, TO-PRO-1 dye displacement fluorescence; inhibition, % at 3 µM; 370,000 compounds, 1.3% hits;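 active = inhibition above the plate cutoff, the mean of all test compounds on that plate plus 3 SD, cut at about 35% in these data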;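 note: higher means more dye released from RNA so lower well fluorescence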
Beacon interf DR: beacon fluorescence artifact, dose response counter-screen; shares compounds with DNMT1 inh; AID 602382; 200 tested, under 10 active; IC50, µM; molecular beacon fluorescence, spectral interference counter-screen; call rule not given here
DNMT1 confirm: DNMT1 inhibition confirmation, single concentration; inhibition, % at 10 µM; DNMT1 molecular beacon HinP1I cleavage, fluorescence; shares compounds with DNMT1 inh; AID 602385; 2,300 compounds, 8% hits;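 active = average inhibition of at least 30% in the single-concentration confirmation test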
DNMT1 interf: beacon fluorescence artifact counter-screen; shares compounds with DNMT1 inh; DNMT1 molecular beacon spectral interference counterscreen, fluorescence 485/520; activation (fluorescence interference), % at 10 µM; 2,300 compounds, 1% hits;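 active = activation of at least 30% at 10 µM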;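 note: DNMT1 catalytic domain with a HinP1I cleavage step and a FAM/dabcyl DNA beacon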
Of the large screens only hits and unclear results are named; the others gave an inactive call (follow-up assays come after a bar, where shown). A selection: hits, their analogues and other compounds. The true share with any hit is near 3.5%.

O=C(NC1CC(=O)N(c2ccccc2)C1)C1CC1 (stereo not given)	none
Cn1nc(C(C)(C)C)cc1C(=O)N1CCCCC1c1cc(C(=O)Nc2ccccc2Cl)no1 (stereo not given)	none
Cc1ccc(NCC(=O)N/N=C\c2cccc(O)c2)cc1	DNMT1 inh 58 | DNMT1 confirm inactive | DNMT1 interf inactive
Cc1cccc(-n2c(O)c(C=Nc3ccccc3O)c3ccccc3c2=O)n1	none
COc1ccc(-c2cc(C(=O)Nc3cc(Cl)ccc3O)no2)cc1	DNMT1 inh 53.8 | DNMT1 confirm inactive | DNMT1 interf inactive
CC(C)Nc1nc(NC2CCCC2)nc(N2CCOCC2)n1	none
CCCCCn1nnnc1C1(C)Cn2nccc2C(=O)N1Cc1ccco1 (stereo not given)	none (no result: DNMT1 inh, PG9 binder)
CCn1c(=O)c(C(=O)Nc2ccccc2C)c(O)c2ccccc21	none
CCOc1ccccc1-n1nnnc1SCC(=O)NC(=O)NCc1ccco1	DNMT1 inh 60 | DNMT1 confirm inactive | DNMT1 interf inactive
O=C(COC(=O)c1ccc2ccccc2n1)Nc1ncc(C(F)(F)F)cc1Cl	none
CC(Cc1c[nH]c2ccccc12)C(=O)NCc1ccco1 (stereo not given)	DNMT1 inh 74 | DNMT1 confirm inactive | DNMT1 interf inactive
CCc1nnc(NS(=O)(=O)c2ccc(NC(=S)NC(=O)/C=C/c3ccc(C(C)C)cc3)cc2)s1	DNMT1 inh 62 (no result: MBD2 inh, UHRF1 MBD2 ctr, PG9 binder, LEDGF integ inh, rCAG binder) | Beacon interf DR inactive | DNMT1 confirm 33 | DNMT1 interf inactive
Cc1cc(C(=O)N/N=C/c2ccc(-c3cccc(Cl)c3Cl)o2)n[nH]1	DNMT1 inh 52 | DNMT1 confirm inactive | DNMT1 interf inactive
COc1ccc(/C=C2/C(=N)N3N=C(CC(=O)N4CCCC4)SC3=NC2=O)cc1OC	none
CCOC(=O)c1ccc(NC(=O)CSc2nc(C)cc(=O)[nH]2)cc1	DNMT1 inh 88.1 (no result: MBD2 inh, UHRF1 MBD2 ctr, PG9 binder, LEDGF integ inh, rCAG binder) | DNMT1 confirm inactive | DNMT1 interf inactive
COc1ccc(-c2nn(-c3ccccc3)cc2C(=O)Nc2ccc(C(=O)O)cc2)cc1OC	none
CN(C)C1CCCCC=CC(=O)NC1 (stereo not given)	DNMT1 inh 52 | DNMT1 confirm inactive | DNMT1 interf inactive
O=C1N=C(N2CCOCC2)SC1=Cc1ccco1	DNMT1 inh 81 | DNMT1 confirm inactive | DNMT1 interf inactive
O=C(/C=C/Nc1ccccc1)c1ccccc1	none
COc1ccc2c(c1)c1ncn(CCN3CCCC3)c(=O)c1n2C	none
C#CCOCCOCCOCCNc1nc(N2CCN(C(=O)[C@H](CCC(=O)O)n3cc([C@@H](N)CCCCN)nn3)CC2)nc(N2CCN(C(=O)[C@H](CCC(=O)O)n3cc([C@@H](N)CCCCN)nn3)CC2)n1	none
O=C(C=Cc1ccco1)c1ccc([N+](=O)[O-])cc1	none
CCCC[C@@H]1C(=O)N2N=C(c3ccccc3)c3ccccc3[C@H]2N2N=C(c3ccccc3)c3ccccc3[C@@H]12	none (no result: DNMT1 inh, PG9 binder)
Cc1ccc(-n2nc3c4c(cccc4c2=O)-c2ccccc2-3)cc1	DNMT1 inh 52 | DNMT1 confirm inactive | DNMT1 interf inactive
Cc1cccc(C)c1NC(=O)CNC(=O)CNC(=O)Cc1cccc2ccccc12	none
CC1=CC(=C(C#N)C#N)C=C(C)N1CCN1CCN(C(=O)Nc2ccc(Cl)c(Cl)c2)CC1	none
C=C(C)C(=O)Nc1cccc(C2=NOC3(C2)C[C@H](C(N)=O)N(C(=O)c2ccccc2)C3)c1 (stereo not given in full)	UHRF1 MBD2 ctr 25.9, DNMT1 inh 90.8 | DNMT1 confirm inactive | DNMT1 interf inactive
CC(C)(C)CN1CCNC[C@H]1Cc1ccc(O)cc1	DNMT1 inh 76 | DNMT1 confirm inactive | DNMT1 interf inactive
CCOC(=O)c1sc(NC(=O)/C=C/c2c(F)cccc2Cl)nc1C	DNMT1 inh 60 | DNMT1 confirm inactive | DNMT1 interf inactive
COC(=O)C1CN(Cc2ccc(Cl)cc2)CCS(=O)(=O)N1Cc1cn(Cc2ccccc2)nn1 (stereo not given)	none (no result: DNMT1 inh, PG9 binder)
Cc1ccc(N2C(=O)CSC2=S)cc1C	none
O=C(NCc1ccco1)c1nc2nc(-c3cccs3)cc(C(F)(F)F)n2n1	DNMT1 inh 56 | DNMT1 confirm inactive | DNMT1 interf inactive
COc1cc2c(cc1OC)[C@@H](NC(=O)CCc1ccccc1)[C@H](OCc1ccccc1)C2	none
Nc1cc2c3ccccc3ccc2c2ccccc12	DNMT1 inh 90.7 | DNMT1 confirm inactive | DNMT1 interf inactive
N=C1/C(=C/c2coc3ccccc3c2=O)C(=O)N=C2SC(c3ccco3)=NN12	DNMT1 inh 65.5 (no result: MBD2 inh, UHRF1 MBD2 ctr, PG9 binder, LEDGF integ inh, rCAG binder) | Beacon interf DR inactive | DNMT1 confirm inactive | DNMT1 interf inactive
CC(=O)Nc1ccc(S(=O)(=O)NCCC(=O)N2CCN(C(c3ccccc3)c3ccccc3)CC2)cc1	none
Cc1ccc(C(=O)OC(C)C(=O)NC2CCCCC2C)s1 (stereo not given)	DNMT1 inh 82.8 | DNMT1 confirm inactive | DNMT1 interf inactive
CC(=O)Cc1nsc(NC(=O)c2ccc(-c3ccc(Cl)cc3Cl)o2)n1	none
CC(C)(C)OC(=O)NCc1ccc(NC(=O)c2nc[nH]c2C(=O)NCCCNC(=O)c2[nH]cnc2C(=O)Nc2ccc(CNC(=O)OC(C)(C)C)cc2)cc1	DNMT1 inh 60 (no result: MBD2 inh, UHRF1 MBD2 ctr, PG9 binder, LEDGF integ inh, rCAG binder) | DNMT1 confirm inactive | DNMT1 interf inactive
Cc1nnc(SCC(=O)NC(=O)NCc2ccco2)n1Cc1ccccc1	DNMT1 inh 66 | DNMT1 confirm inactive | DNMT1 interf inactive
CN(C)C(CNC(=O)C1CC(=O)N(c2cccc(C(F)(F)F)c2)C1)c1ccccc1 (stereo not given)	DNMT1 inh 91 | DNMT1 confirm inactive | DNMT1 interf inactive
CN(/N=C/c1c[nH]c2ccccc12)c1cnn(-c2ccc(F)c(Cl)c2)c(=O)c1Cl	DNMT1 inh 111.1 | DNMT1 confirm inactive | DNMT1 interf inactive
CCCc1nnc(NS(=O)(=O)c2ccc(OC)cc2)s1	DNMT1 inh 72.5 | DNMT1 confirm inactive | DNMT1 interf inactive
Cc1cccc(N2CCN(S(=O)(=O)c3ccc4c(c3)C(C)(C)C(=O)N4C)CC2)c1C	DNMT1 inh 75.6 | DNMT1 confirm inactive | DNMT1 interf inactive
COc1cccc2cc(-c3nc(-c4cccs4)cs3)c(=O)oc12	none
O=C(CSc1nc2scc(-c3ccco3)c2c(=O)n1-c1ccccc1)NCC1CCCO1 (stereo not given)	DNMT1 inh 93.5 | DNMT1 confirm inactive | DNMT1 interf inactive
c1ccc(-c2cc3c(ccc4nonc43)nn2)cc1	none
CCCN(CC(=O)Nc1ccccc1OC)C(=O)c1ccc(S(=O)(=O)Nc2ccccc2)cc1	DNMT1 inh 62 | DNMT1 confirm inactive | DNMT1 interf inactive
Cc1ccc(NC(=O)Cn2cc(S(=O)(=O)c3ccccc3)c(=O)c3cc(F)ccc32)cc1	none
CCn1cnc2c(NCc3cccnc3)nc(C#N)nc21	none (no result: DNMT1 inh, PG9 binder, rCAG binder)
O=C(Nc1cccnc1)c1cc(-c2ccc(Cl)c(Cl)c2)on1	none

Screens (PubChem)
